Screens deposited in PubChem BioAssay by National Center for Advancing Translational Sciences (NCATS).
uPA surface inh: inhibitors of cell surface uPA generation; cell surface uPA generation assay, qHTS; Potency, µM (highest dose often 38.3 µM), without a hit: at the highest dose activity change, negative = inhibition, hits mostly inhibitors; 330,000 tested, 0.31% active; AID 540303; active = well fitted inhibition curve with a large enough effect; inconclusive = small, poorly fitted or top-dose-only effect; inactive = no such curve, though single readings can be large or run the other way; tested in mouse RAW 264.7 cells; note: potency is the fitted concentration of half-maximal effect; % is set by controls: 0 for no effect and ±100 for the full control effect; nearly all actives have a fitted effect of over 55% in size
ATXN2 expr inh: inhibitors of ATXN2 expression; HEK-293 ATXN2-luciferase reporter, luminescence, 24 h; Potency, µM (top dose mostly 57 µM), for inactives: top-dose activity change, negative = inhibition, actives largely listed as inhibitors; 360,000 tested, 0.72% active; AID 1745845; note: potency is the fitted concentration of half-maximal effect; % is set by controls: 0 for no effect and ±100 for the full control effect; nearly all actives have a fitted effect of over 55% in size
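ATXN2-luciferase reporter cells (luciferase flanked by upstream and downstream ATXN2 gene portions) were treated 24 h at 37 °C with compounds at up to 57 uM. SteadyGlo luminescence gave expression; GF-AFC fluorescence gave viability.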
Giardia kill: Giardia lamblia killing; AID 540267; activity change, % at 7.66 µM, hits read low; Giardia lamblia trophozoite viability; 340,000 tested, 0.15% active; in the data active = activity change below about -80%; inconclusive = between about -30% and that limit;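 note: parasites exposed to compound for two days anaerobically before the ATP read; % is set by controls: 0 for no effect and ±100 for the full control effect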
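Compounds were tested on trophozoites seeded at 100 cells/well and held 48 hrs at 37 deg C anaerobically. An ATP-based luminescent kit measured the remaining live cells.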
ATXN viability: reduces viability in counter-screen for ATXN expression inhibitors; AID 651635; Potency, µM (top dose mostly 56.7 µM), most hits filed as cytotoxic; 400,000 tested, 0.49% active; S2 cells (HEK-293 line with an ATXN2-luciferase reporter) viability, CellTiter-Fluor protease fluorescence, 24 h; note: potency is the fitted concentration of half-maximal effect; nearly all actives have a fitted effect of over 40% in size
TGFb inhibitor: TGF-b pathway inhibition; HepG2 CAGA-GFP TGF-b/SMAD3 reporter, GFP fluorescence, 18 h; TGF-beta stimulated, 500 pg/mL final; Potency, µM (doses to about 46.1 µM), without a hit: top-dose activity, negative = inhibition, hits mostly inhibitors; 410,000 tested, 1.2% active; AID 588855; note: potency is the fitted concentration of half-maximal effect; % is set by controls: 0 for no effect and ±100 for the full control effect; nearly all actives have a fitted effect of over 65% in size
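Per well, imaged GFP fluorescence of HEPG2 CAGA-GFP cells gives the signal; cells get compound, then TGF-beta (500 pg/mL final), 18 h at 37 degrees C; %Activity versus -TGF-beta and +DMSO controls.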
HepG2 viability: counter-screen for TGF-b inhibitors: cytotoxicity in HepG2 cells; HepG2 CAGA-GFP viability, ATP luminescence, 18 h; Potency, µM (doses to about 46.1 µM), for inactives: top-dose activity change, negative = cytotoxicity, most hits filed as cytotoxic; 410,000 tested, 0.76% active; AID 588856; note: potency is the fitted concentration of half-maximal effect
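CellTiter-Glo luminescence gave cytotoxicity after 18 hours at 37 degrees C. The cells were HepG2 CAGA-GFP in 1% FBS DMEM, stimulated with 500 pg/mL TGF-beta after compound addition. %Activity was normalised to no-cell wells (complete cell-killing) and DMSO (no toxicity), and curves were fitted and classified.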
The depositor's hits bear a star; i = inactive; ? = inconclusive; / = no result shown. Hits are enriched below; roughly 2.6% of the tested compounds scored in any of these assays. Unless noted, calls come from the whole dose curve; as a rule, active = well fitted curve in the direction sought with a large enough effect; inconclusive = small, poorly fitted or top-dose-only effect, or another doubt; inactive = no such curve, though single readings can be large; an effect the other way counts as inactive or inconclusive.

SMILES	uPA surface inh	ATXN2 expr inh	Giardia kill	ATXN viability	TGFb inhibitor	HepG2 viability
CNc1ccc(C=C2c3ccccc3-c3ccccc32)cc1	/	/	/	/	?	-40.0%
Oc1ccc(NCc2ccc(OCc3ccccc3Cl)cc2)cc1	/	?	/	/	5.01µM*	7.08µM*
NS(=O)(=O)c1cc(C(=O)NN2C[C@H]3[C@H]4CCC(C4)[C@H]3C2)ccc1Cl	/	0.7%	/	i	/	/
CC(NCc1ccc(OCc2ccc(Cl)cc2)cc1)C(O)c1ccccc1 (stereo not given)	-2.0%	?	-1.3	?	14.1µM*	15.8µM*
CCCCNc1c(-c2ccc(SC(C)CC)c(OC)c2)nc2ccc(C)cn12 (stereo not given)	?	?	12.1	?	?	20µM*
O=C(/C=C/c1ccc(O)c(O)c1)O[C@@H]1C[C@@](OC(=O)/C=C/c2ccc(O)c(O)c2)(C(=O)O)C[C@@H](O)[C@@H]1O	/	5.8%	/	i	/	/
Cc1c(C(=O)c2ccc(Cl)cc2[N+](=O)[O-])c2ccccn2c1CCC#N	-2.7%	-6.1%	-100.5*	i	-16.2%	5.0%
COc1ccc(C2CC(O)(c3ccccc3)Oc3cc(OC)c(OC)c(OC)c32)cc1 (stereo not given)	?	-13.8%	-9.2	?	?	-35.6%
CC(C)(C)n1nnnc1C(c1cccs1)N(Cc1cccnc1)Cc1ccccc1Cl (stereo not given)	0.0%	?	-6.2	?	17.8µM*	-32.0%
Brc1ccc2c(c1)OCCOCCOc1cc(Br)ccc1OCCOCCOCCO2	-13.7%	15.8µM*	13.5	?	?	-40.6%
COc1cc(=O)n2c(c1C(=O)NCc1ccco1)CCN(Cc1c(F)cccc1F)CC2	/	/	/	i	/	/
CC(C)N1CCC(N2CCN(CCCc3ccccc3)CC2CCO)CC1 (stereo not given)	-1.2%	-18.1%	4.8	i	0.8%	3.16µM*
COc1cc2nc(CN(CCO)C3CS(=O)(=O)CC3O)nc(N3CCCCC3)c2cc1OC (stereo not given)	/	/	/	i	/	/
O=C(Oc1ccc(Br)cc1C(=O)/C=C/c1ccccc1F)c1ccco1	-5.5%	?	-12.5	?	15.8µM*	-47.0%
Cc1nc(-c2cccc(NC(=O)Nc3ccc([N+](=O)[O-])cc3)c2)no1	/	12.6µM*	/	i	?	-56.0%
O=S(=O)(c1ccc2ncccc2c1)N1CCN(c2nc(-c3cccs3)nc3ccccc23)CC1	/	/	-9.4	/	/	/
CC(=O)O[C@H]1[C@@H](O)[C@H](O)[C@H](Oc2c(O)c(C)c3c4c2[C@@H](C)CC[C@@H]4[C@@H](C)C[C@H]3C=C(C)C)O[C@H]1C	-7.5%	?	-3.9	?	11.2µM*	-113.7%
CC[C@]12CCCN3CCc4c(n(c5ccccc45)C(=O)C1)[C@@H]32	3.16µM*	?	2.3	?	-3.6%	-18.9%
C=CCn1c(CNc2ccc(C)cc2)nnc1SCC(=O)N/N=C/c1ccc(O)cc1O	6.1%	20µM*	-2.0	i	?	1.0%
O=C(NC(=S)Nc1ccc(CN2CCOCC2)cc1)c1ccc(-c2ccc(Br)cc2)o1	2.4%	-1.2%	9.6	i	19.8%	-2.6%
COC1=C(N)C(=O)c2nc(-c3nc(C(=O)O)c(C)c(-c4ccc(OC)c(OC)c4O)c3N)ccc2C1=O	-84.1%	-91.9%	?	2.24µM*	0.282µM*	-86.2%
COc1ccc(-c2nc(N)ncc2-c2ccc(OC)c(OC)c2)c(O)c1	5.8%	-13.3%	-8.4	i	-0.3%	-22.2%
O=C1C(=O)N(CCS(=O)(=O)c2ccccc2)c2ccc(Cl)cc21	?	-14.5%	-13.5	i	22.4µM*	-105.9%
CNC(C)[C@@H]1CC[C@@H](N)[C@@H](O[C@H]2[C@H](O)[C@@H](O[C@H]3OC[C@](C)(O)[C@H](NC)[C@H]3O)[C@H](N)C[C@@H]2N)O1 (stereo not given in full)	/	/	/	i	/	/
COc1ccc(CN(C)CCCn2cnc3c(SC)ncnc32)cc1OC	/	-1.2%	/	i	-9.2%	-40.0%
SMILES	uPA surface inh	ATXN2 expr inh	Giardia kill	ATXN viability	TGFb inhibitor	HepG2 viability
O=C(NCC1CCCCC1)c1cccc(-c2ccc(O)cc2)c1	-8.6%	-27.9%	9.7	i	12.6µM*	-77.6%
O=C(Nc1ccc(F)cc1F)Nc1csc2ccccc12	1.7%	34.1%	-17.7	i	?	-39.8%
COCCNc1nc(NCCCN2CCCC2=O)c2sc(-c3ccccc3)cc2n1	/	-17.2%	/	?	-9.7%	-31.9%
Cc1cc(F)ccc1S(=O)(=O)Nc1ccc2c(c1)CCCN2C(=O)c1cccs1	/	?	/	/	15.8µM*	-37.7%
Cc1ccc2c(c1)-c1nc(-c3ccc4c(c3)NC(=O)CO4)cc(-c3ccccc3)c1CO2	/	3.4%	/	i	-0.2%	6.5%
CO[C@H]1C[C@H](O[C@H]2[C@H](C)[C@@H](O[C@@H]3O[C@H](C)C[C@H](N(C)C)[C@H]3OC(C)=O)[C@@H](C)C[C@]3(CO3)C(=O)[C@H](C)[C@@H](OC(C)=O)[C@@H](C)[C@@H](C)OC(=O)[C@@H]2C)O[C@@H](C)[C@@H]1OC(C)=O	/	/	/	i	/	/
OC1(c2ccccc2)CCN(Cc2ccccc2)CC1	-12.9%	-12.2%	-1.5	i	14.0%	0.0%
COc1cccc(N=Nc2ccc(O)c3ncccc23)c1	6.5%	?	-2.1	15.8µM*	?	-8.6%
S=c1[nH]nc(-c2ccc(Cl)cc2Cl)n1-c1ccc2c(c1)OCCO2	-6.1%	9.0%	1.6	?	0.5%	11.0%
COc1cc(N2CCC(N3CCN(C)CC3)CC2)ccc1Nc1ncnc(Nc2ccccc2S(=O)(=O)C(C)C)n1	/	27.3µM*	/	/	/	/
O=C(COC(=O)c1ccccc1C(=O)c1ccc(Cl)c([N+](=O)[O-])c1)NC1CC1	-15.8%	?	13.6	28.2µM*	?	15.8µM*
CCOC(=O)C1CCN(C(=O)c2ccc3c(c2)N=C(CC)c2cc(C)ccc2S3)CC1	/	-27.7%	/	i	10µM*	-20.6%
Cc1ccc(S(=O)(=O)N(CC(O)Cn2c3ccccc3c3ccccc32)c2cccc(C(=O)NCCO)c2)cc1 (stereo not given)	/	?	/	/	12.6µM*	15.8µM*
O=C(Nc1cccc(O)c1)c1cc(-c2ccc3c(c2)OCO3)on1	-16.8%	?	-82.2*	i	5.4%	-37.6%
CCCCCc1cc(=O)oc2c(C(CCN3CCCC3)c3cc(OC)c(OC)c(OC)c3)c(OC)cc(OC)c12 (stereo not given)	?	?	-2.8	/	?	15.8µM*
Cc1ccc(-c2nnc3ccc(SCC(=O)N4CCc5ccccc54)nn23)cc1	-6.1%	-9.0%	-1.1	i	5.5%	-1.0%
O=c1c2cc([N+](=O)[O-])ccc2sn1-c1ccccc1	/	22.9%	/	i	-12.2%	-7.4%
CCCCN(CCC#N)c1ccc(/C=C/c2ccnc3ccccc23)cc1	/	/	/	/	?	-21.5%
CCOc1ccc(S(=O)(=O)NCc2cccnc2)cc1C	0.9%	-13.9%	3.7	i	5.4%	3.4%
COCC(=O)Nc1cc(C(=O)N2CCCOc3c(cccc3OC)C2)c2c(c1)nc(C1CCC1)n2C	/	/	/	i	/	/
